From PubChem BioAssay (EPA / NIEHS)
Values joined by “and” are separate entries in the source; they are usually repeats but may differ in a detail not shown here. Equal values may be shown once. The source holds several records for some structures; these can differ, active in one and inactive in another. Active and inactive are the calls of the source. How the source made its calls: active means hit-call score of the fitted dose curve at least 0.9, where 1 is the maximum; inactive means score below 0.9.

Columns and labels:
[1] = read-out: Macrophage colony-stimulating factor (MCSF), CSF1 (gene 1435); experiment: BSK_hDFCGF_MCSF: BioMAP Diversity Plus: hDFCGF Assay for Macrophage colony-stimulating factor (MCSF) Biomarker Activity (AID 2283060); settings: primary human foreskin fibroblasts; actives raise or lower the signal
In short: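 fibroblasts (human foreskin, primary), 24 h post-dose; M-CSF by ELISA; bidirectional fit, DMSO = baseline.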

[2] = BSK_hDFCGF_SRB: Viability Assessment in the BioMAP Diversity Plus: hDFCGF Assay (AID 2283061); settings: primary human foreskin fibroblasts;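 further: cells exposed to compound for 24 h before the read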
In short: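 SRB-based viability read on primary human skin fibroblasts at 24 h: TCA fixation, 0.1% dye, 560 nm. Gain or loss of signal is fitted against the DMSO negative control.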

[3] = read-out: TIMP metallopeptidase inhibitor 1 (TIMP1), TIMP1 (gene 7076); experiment: BSK_hDFCGF_TIMP1: BioMAP Diversity Plus: hDFCGF Assay for TIMP metallopeptidase inhibitor 1 (TIMP1) Biomarker Activity (AID 2283062); settings: primary human foreskin fibroblasts; actives raise or lower the signal
In short: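 Bidirectional curve fitting against DMSO baseline yielded this endpoint, based on ELISA detection of TIMP-1 in primary human foreskin fibroblasts exposed to compound for 24 h.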

[4] = read-out: Monokine induced gamma interferon (MIG), CXCL9 (gene 4283); experiment: BSK_hDFCGF_MIG: BioMAP Diversity Plus: hDFCGF Assay for Monokine induced gamma interferon (MIG) Biomarker Activity (AID 2283063); settings: primary human foreskin fibroblasts; actives raise or lower the signal
In short: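 Endpoint derived by bidirectional fitting relative to DMSO; MIG quantified via ELISA in primary human foreskin fibroblasts harvested 24 h after dosing.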

[5] = read-out: Matrix Metallopeptidase 1 (MMP1), MMP1 (gene 4312); experiment: BSK_hDFCGF_MMP1: BioMAP Diversity Plus: hDFCGF Assay for Matrix Metallopeptidase 1 (MMP1) Biomarker Activity (AID 2283064); settings: primary human foreskin fibroblasts; actives raise or lower the signal
In short: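 Primary human foreskin fibroblasts exposed to chemicals for 24 h; MMP1 measured by ELISA. Cytotoxicity tracked by SRB staining in parallel cultures; bidirectional fit relative to DMSO.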

[6] = read-out: Vascular cell adhesion molecule 1 (VCAM1), VCAM1 (gene 7412); experiment: BSK_hDFCGF_VCAM1: BioMAP Diversity Plus: hDFCGF Assay for Vascular cell adhesion molecule 1 (VCAM1) Biomarker Activity (AID 2283065); settings: primary human foreskin fibroblasts; actives raise or lower the signal;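 on AC50: VCAM-1 protein level quantified by ELISA after 24 h chemical exposure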
In short: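 Measured after 24 h chemical treatment of primary human skin fibroblasts, VCAM-1 was detected by ELISA and concentration-response analysed in both directions versus DMSO vehicle.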

[7] = read-out: Plasminogen activator inhibitor-1 (PAI1), SERPINE1 (gene 5054); experiment: BSK_hDFCGF_PAI1: BioMAP Diversity Plus: hDFCGF Assay for Plasminogen activator inhibitor-1 (PAI1) Biomarker Activity (AID 2283066); settings: primary human foreskin fibroblasts; actives raise or lower the signal
In short: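 PAI-1 levels, determined by ELISA, served as the endpoint in human foreskin fibroblast cultures exposed to compound for 24 h, with DMSO as baseline.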

[8] = read-out: Intercellular Adhesion Molecule 1 (ICAM1), ICAM1 (gene 3383); experiment: BSK_KF3CT_ICAM1: BioMAP Diversity Plus: KF3CT Assay for Intercellular Adhesion Molecule 1 (ICAM1) Biomarker Activity (AID 2283067); settings: primary human keratinocytes with fibroblasts; actives raise or lower the signal
In short: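 Bidirectional curve fitting against a DMSO baseline was applied to ICAM-1 ELISA signal from primary human skin co-cultures harvested 24 h after treatment, with SRB staining of parallel wells for overt cytotoxicity.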

[9] = read-out: Interferon-gamma inducible Protein 10 (IP10), CXCL10 (gene 3627); experiment: BSK_KF3CT_IP10: BioMAP Diversity Plus: KF3CT Assay for Interferon-gamma inducible Protein 10 (IP10) Biomarker Activity (AID 2283068); settings: primary human keratinocytes with fibroblasts; actives raise or lower the signal
In short: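 Human keratinocyte plus foreskin fibroblast primary co-culture exposed to test chemical for 24 h; IP-10 measured by ELISA. Concentration-response fitted bidirectionally against DMSO control as baseline.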

[10] = BSK_KF3CT_SRB: Viability Assessment in the BioMAP Diversity Plus: KF3CT Assay (AID 2283069); settings: primary human keratinocytes with fibroblasts;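 further: total protein by sulforhodamine B staining as a cytotoxicity measure; read 24 h after compound addition; fitted for both signal gain and loss against DMSO baseline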
In short: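 Human keratinocyte and foreskin fibroblast co-culture exposed to chemical for 24 h. Total protein measured in parallel cultures by 0.1% sulforhodamine B staining after 10% TCA fixation, read at 560 nm; bidirectional fit relative to DMSO.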

[11] = read-out: Interleukin-1 alpha (IL1a), IL1A (gene 3552); experiment: BSK_KF3CT_IL1a: BioMAP Diversity Plus: KF3CT Assay for Interleukin-1 alpha (IL1a) Biomarker Activity (AID 2283070); settings: primary human keratinocytes with fibroblasts; actives raise or lower the signal
In short: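 Primary human keratinocyte plus foreskin fibroblast co-culture, dosed and measured at 24 h in 96-well plates. IL-1a level quantified by ELISA; bidirectional fit relative to DMSO.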

[12] = read-out: TIMP metallopeptidase inhibitor 2 (TIMP2), TIMP2 (gene 7077); experiment: BSK_KF3CT_TIMP2: BioMAP Diversity Plus: KF3CT Assay for TIMP metallopeptidase inhibitor 2 (TIMP2) Biomarker Activity (AID 2283071); settings: primary human keratinocytes with fibroblasts; actives raise or lower the signal
In short: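 Keratinocyte–fibroblast co-culture, 24 h exposure; TIMP-2 ELISA, DMSO-normalised bidirectional fit. Parallel SRB (0.1%, TCA-fixed, 560 nm) total-protein staining gauges cytotoxicity.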

[13] = read-out: Transforming growth factor beta 1 (TGFb1), TGFB1 (gene 7040); experiment: BSK_KF3CT_TGFb1: BioMAP Diversity Plus: KF3CT Assay for Transforming growth factor beta 1 (TGFb1) Biomarker Activity (AID 2283072); settings: primary human keratinocytes with fibroblasts; actives raise or lower the signal
In short: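 Signal changes in either direction, relative to DMSO, define activity here. TGF-b1 is read by ELISA from a human keratinocyte-fibroblast co-culture 24 h post-dose.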

[14] = read-out: C-C motif chemokine 2 (Homo sapiens) (UniProt P13500); experiment: BSK_KF3CT_MCP1: BioMAP Diversity Plus: KF3CT Assay for Monocyte Chemoattractant Protein 1 (MCP1/CCL2) Biomarker Activity (AID 2283073); settings: primary human keratinocytes with fibroblasts; actives raise or lower the signal
In short: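 Biomarker MCP-1 is measured by ELISA in primary human keratinocytes co-cultured with foreskin fibroblasts, 24 h after chemical treatment; DMSO serves as the negative control and activity baseline.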

[15] = read-out: Matrix Metallopeptidase 9 (MMP9), MMP9 (gene 4318); experiment: BSK_KF3CT_MMP9: BioMAP Diversity Plus: KF3CT Assay for Matrix Metallopeptidase 9 (MMP9) Biomarker Activity (AID 2283074); settings: primary human keratinocytes with fibroblasts; actives raise or lower the signal;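 on AC50: MMP9 protein level quantified by ELISA in the co-culture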
In short: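 Human keratinocyte and foreskin fibroblast co-culture exposed to chemicals for 24 h; MMP9 biomarker measured by ELISA, bidirectional fitting relative to DMSO; cytotoxicity tracked by SRB total protein staining in parallel cultures.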

[16] = read-out: urokinase plasminogen activator (uPA), PLAU (gene 5328); experiment: BSK_KF3CT_uPA: BioMAP Diversity Plus: KF3CT Assay for urokinase plasminogen activator (uPA) Biomarker Activity (AID 2283075); settings: primary human keratinocytes with fibroblasts; actives raise or lower the signal
In short: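 Primary human keratinocyte/foreskin fibroblast co-culture exposed to chemical; uPA measured by ELISA at 24 h. Bidirectional fit versus DMSO, with parallel SRB total-protein staining for cytotoxicity.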

[17] = read-out: CD40, CD40 (gene 958); experiment: BSK_LPS_CD40: BioMAP Diversity Plus: LPS Assay for CD40 Biomarker Activity (AID 2283076); settings: primary human HUVEC with PBMC; actives raise or lower the signal
In short: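 Using a multiplexed primary human co-culture (umbilical vein endothelium plus PBMC), CD40 was read by ELISA 24 h after dosing, with cytotoxicity tracked by sulforhodamine B staining of parallel cultures and activity fitted bidirectionally versus DMSO.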

[18] = read-out: E-selectin (Homo sapiens) (UniProt P16581); experiment: BSK_LPS_Eselectin: BioMAP Diversity Plus: LPS Assay for Eselectin Biomarker Activity (AID 2283077); settings: primary human HUVEC with PBMC; actives raise or lower the signal
In short: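 Dose chemical onto LPS-driven HUVEC/PBMC co-culture; after 24 h, run ELISA for E-selectin; fit up- and down-going responses relative to DMSO control.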

[19] = read-out: Interleukin-8 (IL8), CXCL8 (gene 3576); experiment: BSK_LPS_IL8: BioMAP Diversity Plus: LPS Assay for Interleukin-8 (IL8) Biomarker Activity (AID 2283078); settings: primary human HUVEC with PBMC; actives raise or lower the signal
In short: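 In this LPS system, chemical-treated human umbilical vein endothelium/PBMC co-cultures were harvested at 24 h for IL-8 ELISA.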

[20] = BSK_LPS_SRB: Viability Assessment in the BioMAP Diversity Plus: LPS Assay (AID 2283079); settings: primary human HUVEC with PBMC;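 further: total protein by sulforhodamine B absorbance as a cytotoxicity measure; measured one day after compound addition; fitted in both directions against DMSO so loss or gain of signal counts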
In short: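 Cytotoxicity endpoint in human endothelial–PBMC co-culture: 24 h exposure, then SRB (0.1%) staining, 560 nm read.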

Measured: AC50

Sequence of E-selectin (Homo sapiens) (P16581 whole entry, looked up): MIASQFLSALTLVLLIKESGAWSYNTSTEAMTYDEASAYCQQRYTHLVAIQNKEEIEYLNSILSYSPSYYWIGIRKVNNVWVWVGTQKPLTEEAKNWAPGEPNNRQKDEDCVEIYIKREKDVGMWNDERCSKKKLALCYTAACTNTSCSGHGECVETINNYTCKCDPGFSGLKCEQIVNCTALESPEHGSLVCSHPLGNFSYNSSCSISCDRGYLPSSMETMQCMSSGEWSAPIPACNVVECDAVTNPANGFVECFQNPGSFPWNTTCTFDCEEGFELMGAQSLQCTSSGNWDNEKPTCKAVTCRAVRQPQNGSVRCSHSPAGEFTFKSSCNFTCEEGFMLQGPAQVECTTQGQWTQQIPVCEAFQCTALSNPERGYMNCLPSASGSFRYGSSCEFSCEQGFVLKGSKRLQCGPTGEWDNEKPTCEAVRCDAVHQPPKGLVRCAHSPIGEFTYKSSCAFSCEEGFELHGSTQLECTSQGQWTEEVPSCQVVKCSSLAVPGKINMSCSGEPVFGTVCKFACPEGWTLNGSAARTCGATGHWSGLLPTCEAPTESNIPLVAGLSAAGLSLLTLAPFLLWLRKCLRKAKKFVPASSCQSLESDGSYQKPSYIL

COc1ccc(C(=O)/C(Br)=C\C(=O)O)cc1
inactive: [7] | [10] | [16]
active: [1] 15.4 µM and 20 µM | [2] 29.4 µM | [3] 28.6 µM and 20 µM | [4] 28 µM and 31.3 µM | [5] 33.5 µM and 30.7 µM | [6] 14.7 µM and 7.59 µM | [7] 28.9 µM | [8] 20 µM | [9] 30.6 µM and 30.2 µM | [10] 32 µM | [11] 20 µM and 24.8 µM | [12] 20 µM | [13] 20 µM and 6.52 µM | [14] 33 µM and 35 µM | [15] 25.6 µM and 23.3 µM | [16] 31.7 µM | [17] 10.2 µM and 16 µM | [18] 25.3 µM and 30.3 µM | [19] 20 µM | [20] 27.9 µM and 31 µM

Nc1ccc(C(=O)O)cc1
inactive: [1] | [2] | [3] | [4] | [5] | [6] | [7] | [8] | [9] | [10] | [11] | [12] | [13] | [14] | [15] | [16] | [17] | [18] | [19] | [20]

O=C1CCCCCCCCCCCN1
inactive: [1] | [2] | [3] | [4] | [5] | [6] | [7] | [8] | [9] | [10] | [11] | [12] | [13] | [14] | [15] | [16] | [17] | [18] | [19] | [20]

Oc1ccccc1Cc1ccccc1O
active: [2] 1.22 µM and 191 nM
inactive: [1] | [3] | [4] | [5] | [6] | [7] | [8] | [9] | [10] | [11] | [12] | [14] | [15] | [16] | [18] | [19] | [20]

Oc1ccc(/C=C/c2cc(O)cc(O)c2)cc1
inactive: [1] | [2] | [3] | [4] | [5] | [6] | [8] | [9] | [10] | [13] | [16] | [18] | [19]
active: [7] 0.474 µM | [11] 3.97 µM | [12] 8.83 µM | [14] 20 µM | [15] 16 µM | [20] 20 µM

CC(C)[N+](C)(CCOC(=O)C1c2ccccc2Oc2ccccc21)C(C)C
inactive: [1] | [2] | [3] | [4] | [5] | [6] | [7] | [8] | [9] | [10] | [11] | [12] | [13] | [14] | [15] | [16] | [18] | [19]
active: [20] 3.97 µM

CCCCCCCCCCCC(C)=O
active: [12] 3.97 µM | [14] 31.5 µM | [18] 23.9 µM
inactive: [1] | [2] | [3] | [4] | [5] | [6] | [7] | [8] | [9] | [10] | [11] | [13] | [15] | [16] | [19] | [20]

CC(CCC(=O)O)(c1ccc(O)cc1)c1ccc(O)cc1
inactive: [1] | [2] | [3] | [4] | [5] | [6] | [7] | [8] | [9] | [10] | [11] | [12] | [14] | [15] | [16] | [17] | [18] | [19] | [20]

CCCC(C)C(=O)OCC (centres undefined)
inactive: [1] | [2] | [3] | [4] | [5] | [6] | [7] | [8] | [9] | [10] | [11] | [12] | [14] | [15] | [16] | [18] | [19] | [20]

CCCCCCCCCCCC(=O)N(C)CC(=O)O
inactive: [1] | [2] | [3] | [4] | [5] | [6] | [7] | [8] | [9] | [10] | [11] | [12] | [14] | [15] | [16] | [18] | [19] | [20]

CCCCCCCCC(CO)CCCCCC (centres undefined)
active: [1] 4.32 µM | [2] 2 µM | [7] 3.75 µM
inactive: [3] | [4] | [5] | [6] | [8] | [9] | [10] | [11] | [12] | [13] | [14] | [15] | [16] | [18] | [19] | [20]

CC(C)CCCCCOC(=O)CS
inactive: [1] | [2] | [3] | [4] | [5] | [6] | [8] | [9] | [10] | [11] | [12] | [13] | [14] | [15] | [16] | [18] | [19] | [20]
active: [7] 9.15 µM

Nc1nc(N)nc(-c2ccccc2)n1
inactive: [1] | [2] | [3] | [4] | [5] | [6] | [7] | [8] | [9] | [10] | [11] | [12] | [14] | [15] | [16] | [18] | [19] | [20]
